# From PubChem BioAssay
# Most compounds without a hit are left out; they make up all but 6.3% or so of the library.
# Fluor 339 460: intrinsic fluorescence of library compounds, ex339/em460 – biochemical, MLSMR library, data from DPM-DC assay, artefact control, profiling panel | compound autofluorescence, ex339/em460 nm, NADH buffer; stronger effect = higher value; 1 = no-compound wells, NADH background | 65,000 tested, 5.5% active | fluorescence fold increase at 10 µM;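 active = at 10 µM, mean starting fluorescence two-fold or more over control wells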;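 note: signal is the first read of a kinetic run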
# NADH enzymes: inhibition of NAD/NADH coupling enzymes, library profiling | IC50, µM (top dose mostly 10 µM) | coupled PK/LDH NADH assays, four targets | 65,000 tested, 0.02% active;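 active = single-dose screening hits from any of four coupled enzyme assays that gave an IC50 when retested across doses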;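 note: the DPM-DC format reads NADH fluorescence rather than 340 nm absorbance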
# PMK inhibit: inhibitors of Streptococcus pneumoniae phosphomevalonate kinase | purified PMK, PK/LDH-coupled NADH absorbance 340 nm | inhibition, % at 10 µM | 65,000 tested, 0.49% active | AID 539;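 active = top-ranked compounds by inhibition in the single 10 µM screen, taking a fixed number of the strongest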
# Abs 340nm: compound absorbs light at 340 nm | 65,000 tested, under 10 active | compound absorbance at 340 nm, fold over control | fold change at 10 µM;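 active = at 10 µM dose, initial 340 nm absorbance at least 2 fold that of control wells; inactive = change under 2 fold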;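 note: initial absorbance extrapolated from kinetic A340 decline of NADH oxidation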
# Spn MK inh: inhibitors of Streptococcus pneumoniae mevalonate kinase | purified MK, PK/LDH-coupled NADH absorbance 340 nm | 65,000 tested, 0.48% active | inhibition, % at 10 µM;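 active = ranked among the strongest by inhibition in the single 10 µM screen, a fixed top-ranked set picked for dose follow-up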
# DPM-DC inhibit: blocks S. pneumoniae diphosphomevalonate decarboxylase | purified DPM-DC, PK/LDH coupled NADH fluorescence | calls only at 10 µM | 65,000 tested, 0.49% active;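 active = the 320 compounds with the highest percent inhibition in the single-dose primary screen, excluding strongly autofluorescent ones, cut at about 32% in these data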;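 note: kinetic rate of NADH fluorescence loss reporting ADP formed by the decarboxylase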
# Numbers stand for hits; – = inactive; · = no result shown; + = active, no number; [ ] = another dose, or the depositor's remark.
SMILES,Fluor 339 460,NADH enzymes,PMK inhibit,Abs 340nm,Spn MK inh,DPM-DC inhibit
Cc1nc2ncnn2c(C)c1CCC(=O)Oc1ccccc1,–,–,–,–,–,–
Cc1nc2ccccc2c(=O)n1/N=C/c1cccnc1,–,–,–,–,–,–
CCn1c(=O)c(C)nn2c3ccccc3nc12,–,–,–,–,–,–
COc1cccc(OCCCCN2CCCCC2)c1,–,–,–,–,55.0,–
CC(=O)N1CCc2cc(C(=O)CN3CCCCC3)ccc21,–,–,–,–,–,–
CC(NC(=O)c1cccc(N2CCCC2=O)c1)c1ccc2c(c1)OCCO2 (configuration not stated),–,–,–,–,–,+
Cc1ccccc1Cn1nc(C)c(NC(=O)c2cc3nc(-c4ccco4)cc(C(F)(F)F)n3n2)c1C,–,–,–,–,–,–
NC(=O)c1ccc(-c2ncc(-c3ccccc3)o2)cc1,2.1,–,–,–,–,·
CC(C)Cn1cc(C(=O)NCc2cccs2)c2c3ccccc3n(C)c2c1=O,2.6,–,–,–,–,–
OCCN1CCN(c2ncnc3c2sc2nc(N4CCOCC4)c4c(c23)CCC4)CC1,2.1,–,–,–,–,·
c1ccc(-c2nc3ccccc3o2)nc1,–,–,–,–,–,–
O=C(Cn1nnc(-c2ccccc2Cl)n1)N1CCN(S(=O)(=O)c2ccc(Cl)cc2)CC1,–,–,–,–,–,–
CC1CN(C(=O)c2cc3c(=O)n4ccccc4nc3s2)CC(C)O1 (configuration not stated),4.9,–,–,–,–,·
CCC(NC(=O)NCCCn1ccnc1)(C(F)(F)F)C(F)(F)F,–,–,–,–,–,–
CCOc1cccc2sc(NC(=O)c3ccc(Br)s3)nc12,2.09,–,–,–,–,·
CCOc1cc(NC(=O)c2ccco2)c(OCC)cc1NC(=O)CCc1ccc(OC)cc1,2.1,–,–,–,–,+[fluoresces]
COc1ccc2c(c1)-c1ccccc1S(=O)(=O)N2C(C)=O,3.6,–,–,–,–,+
CCOc1cc(CNc2ccc3[nH]c(=O)[nH]c3c2)ccc1OCC(=O)NC(C)(C)C,3.8,–,–,–,–,·
Cc1ccc(Cn2c(CN3CCOCC3)nc3c2c(=O)n(C)c(=O)n3C)cc1,–,–,–,–,–,–
CCN(C(=O)c1cc2cc(OC)ccc2oc1=O)c1ccccc1,–,–,–,–,–,–
CC(=O)Nc1ccc(S(=O)(=O)N2CCSC2c2ccc(C)cc2)cc1 (configuration not stated),–,–,–,–,–,–
CCOC(=O)c1cc(-c2ccc3c(c2)OCO3)nc2onc(C)c12,3.3,–,–,–,–,·
COc1cccc(N2CC(O)=C(c3nc4ccccc4c(=O)[nH]3)C2=N)c1,2.1,–,–,–,–,·
Cc1cc(C)n(-c2ccc(C(=O)Nc3nc4ccccc4s3)cc2)n1,3.3,–,–,–,–,–
CC1CC(=O)N(CC(=O)NCc2ccc3c(c2)OCO3)c2ccccc2S1 (configuration not stated),–,–,–,–,–,–
SMILES,Fluor 339 460,NADH enzymes,PMK inhibit,Abs 340nm,Spn MK inh,DPM-DC inhibit
Cc1ccc(S(=O)(=O)N(C)CCCC(=O)N2CCN(C=O)CC2)cc1,–,–,–,–,–,–
Cc1ccc2[nH]c3c(NCCCN4CCCC4=O)ncnc3c2c1,3.8,–,–,–,–,·
Cc1ccc(S(=O)(=O)Cc2cn3cccnc3n2)cc1,3.7,–,–,–,–,·
CSc1nnc(NC(=O)C2CCCCC2)s1,–,–,·,–,–,–
COC(=O)/C(=C1/Oc2cc3c(cc2S1)OCO3)C(F)(F)F,2.23,–,–,–,–,–
CCC(OC(=O)C(NC(=O)c1ccccc1)c1ccccc1)C(=O)Nc1cc(C)on1 (configuration not stated),–,–,–,–,–,–
CC1=C(C(=O)NCCN2CCN(C)CC2)C2(CCC(C)CC2)OC1=O (configuration not stated),–,–,–,–,–,–
COc1ccc2[nH]c(=O)c(CNC3CCCCC3)cc2c1,2.7,–,–,–,–,·
CCOC(=O)N1CCC(NC(=O)C2CCN(c3ccc(N4CCOCC4)nn3)CC2)CC1,4.9,–,–,–,–,·
Cc1nnc(NC(=O)c2ccco2)s1,–,–,–,–,–,–
Cc1nc(NC2=NCN(Cc3ccc4c(c3)OCO4)CN2)nc2ccccc12,–,–,–,–,–,–
COC(=O)c1[nH]c2ccc(C)cc2c1NC(=O)CN1CCc2cc(OC)c(OC)cc2C1,2.2,–,–,–,–,–
CCOc1ccc(NC(=O)CSc2nnc(C)n2CCCOC)cc1,–,–,–,–,–,–
CN(C)C(=O)N1CCCC(C(=O)NCc2cccs2)C1 (configuration not stated),–,–,–,–,–,–
CCOC(=O)CCn1c2nc(C)cc(C)c2c(=O)n1-c1ccccc1,4.48,–,64.0,–,–,·
COc1cc(OC)c(-c2nn3c(-c4ccncc4)nnc3s2)cc1OC,–,–,–,–,–,–
Clc1ccc(-n2nnnc2Sc2ncnc3sccc23)cc1,–,–,–,–,–,–
c1ccc(Cn2nnc3c(N4CCc5ccccc5C4)ncnc32)cc1,–,–,–,–,–,–
CCN(CC)C(=O)C1CCCN(Cc2ccc(N(C)C)cc2)C1 (configuration not stated),–,–,–,–,50.0,–
COCCCn1c2nc3ccccc3nc2c2c(=O)n(Cc3ccc(Cl)cc3)cnc21,3.8,–,–,–,–,·
CCN(Cc1cc2ccccc2[nH]c1=O)C(=O)C1CCCCC1,–,–,–,–,–,–
CCOC(=O)CNC(=O)Cn1cnc2c(nnn2-c2cccc(Cl)c2)c1=O,–,–,–,–,–,–
Cc1ccc(CS(=O)(=O)CCC(=O)NCc2cccs2)cc1,–,–,–,–,–,–
Cc1nc2nc(C)n(-c3ccccc3)c2s1,–,–,–,–,–,–
COC(=O)CN1CCN(C(=O)c2ccc(F)cc2)c2ccccc2C1,–,–,–,–,–,–
SMILES,Fluor 339 460,NADH enzymes,PMK inhibit,Abs 340nm,Spn MK inh,DPM-DC inhibit
COc1ccc(CN2CC(C(=O)NCc3cccc(OC)c3)CC2=O)cc1 (configuration not stated),–,–,–,–,–,–
CC(=O)N1CCc2cc3nc(C)cc(C)c3cc21,4.1,–,–,–,–,·
O=C(CN1CCCCC1)N1CCN(C(=O)CN2CCCCC2)CC1,–,–,–,–,–,–
CS(=O)(=O)Nc1ccccc1C(=O)NC1CC2CCC1C2 (configuration not stated),3.8,–,–,–,–,·
Clc1ccc2nc3ccccn3c2c1,2.2,–,–,–,–,·
CCCn1c(=NC(=O)c2ccc3c(c2)OCO3)c(C#N)cc2c(=O)n3cccc(C)c3nc21,–,–,–,–,–,–
Cc1ccc2c(c1)nnn2C1CCN(CC(=O)Nc2ccccc2N2CCOCC2)CC1,–,–,–,–,–,–
Cc1ccc(CNS(=O)(=O)c2ccc3oc(C(=O)O)c(C)c3c2)cc1,–,–,–,–,–,–
